Data published in a collection of fitness landscapes (doi:10.1016/j.celrep.2020.107928).
In all, about 81,000 sequences were measured (“one-hybrid fitness for binding parS DNA”: median about -0.17, highest 2% from about 0.51 on). The list comes from a sample in which the highest values are over-represented; it also holds similar and randomly drawn sequences.

B1: Caulobacter ParB omega fusion; a variant is named by its letters at X, in order, B8GW30 (parent)
chain: MESVVVGEPGMSEGRRGLGRGLSALLGEVDAAPAQAPGEQLGGSREAPIEILQRNPDQPRRTFREEDLEDLSNSIREKGVLQPILVRPSPDTAGEYQIVAGERAWRAAQRAGLKTVPIMVRELDDLAVLEIGIIENVQRADLNVLEEALSYKVLMEKFERTQENIAQTIGKSXSHVANXMRLLXLPDEVQSYLVSGELTAXHARAIAAAADPVALAKQIIEGGLSVRETEALARKAPNLSAGKSKGGRPPRVKDTDTQALESDLSSVLGLDVSIDHRGSTGTLTITYATLEQLDDLCNRLTRGI

Variants of: B1
Test: one-hybrid fitness for binding parS DNA (scaled: cognate 1, non-cognate 0); higher = stronger binding
Settings: with parS DNA site
In short: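 Values were rescaled so that cognate is 1 and non-cognate is 0. Each is a fitness, the log change in a variant's read ratio to wild type from Illumina reads of plasmids before and after selection, with three replicate libraries pooled and variants under 10 reads dropped. Selection of the Caulobacter ParB libraries, four specificity codons randomised, used E. coli USO with a HIS3 reporter, site 19 bp from the promoter, on M9-minus-histidine with 0.1 mM IPTG and 5 mM 3-AT for 48 hours at 37°C.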

Variant | one-hybrid fitness for binding parS DNA
LQQY | ≤ 0.2
RMNP | ≤ 0.2
RMYN | 0.47
RMYH | 0.234
RMYS | 1.01
RMNS | 0.911
RMNH | 0.287
AHEC | ≤ 0.2
EPSR | ≤ 0.2
TPDV | ≤ 0.2
PQMC | ≤ 0.2
RNTH | ≤ 0.2
RNTG | 0.908
RNTC | 0.865
RNTK | ≤ 0.2
RNTM | 0.233
RNTT | 0.746
RNTS | 0.964
RNTY | 0.368
RNTD | ≤ 0.2
RNTR | ≤ 0.2
RNTP | ≤ 0.2
RNTN | 0.357
NCAN | ≤ 0.2

Variant | one-hybrid fitness for binding parS DNA
MWTR | ≤ 0.2
DRQW | ≤ 0.2
ADQL | ≤ 0.2
NGAG | ≤ 0.2
HAPM | ≤ 0.2
HNLP | ≤ 0.2
SYAS | ≤ 0.2
RFDG | 0.814
RFNG | 1
RFDD | ≤ 0.2
DFNG | ≤ 0.2
NFNG | ≤ 0.2
AFDG | ≤ 0.2
LMSV | ≤ 0.2
AAST | ≤ 0.2
SSPQ | ≤ 0.2
THVR | ≤ 0.2
DHYT | ≤ 0.2
GFSS | ≤ 0.2
RYVK | ≤ 0.2
RYKT | 0.708
RYKN | 0.394
RYVR | ≤ 0.2
RYKH | ≤ 0.2

Variant | one-hybrid fitness for binding parS DNA
RYVT | 0.716
HYNK | ≤ 0.2
QWNN | ≤ 0.2
PIAM | ≤ 0.2
LLNT | ≤ 0.2
MIIT | ≤ 0.2
IARP | ≤ 0.2
RGVW | ≤ 0.2
RRKP | 0.338
RRVM | ≤ 0.2
RCKN | 0.463
RRNM | 0.656
RRKM | 0.802
RRKS | 0.684
RCKM | 0.402
RRKN | 0.84
RRVN | 0.268
RRDM | ≤ 0.2
RCNM | 0.349
RRKD | ≤ 0.2
IVNW | ≤ 0.2
TART | ≤ 0.2
ACQS | ≤ 0.2
MKRG | ≤ 0.2

Variant | one-hybrid fitness for binding parS DNA
RRVP | ≤ 0.2
RRVS | 0.708
RRVH | ≤ 0.2
RRVD | ≤ 0.2
RCKH | ≤ 0.2
RRKH | 0.623
RRYM | 0.206
RCRM | 0.365
RRRM | 0.762
GKVS | ≤ 0.2
NRQG | ≤ 0.2
ATIC | ≤ 0.2
YVNR | ≤ 0.2
QQAI | ≤ 0.2
RVIA | 0.522
RVPA | 0.324
DVWA | ≤ 0.2
NVWA | ≤ 0.2
RVWA | 0.616
RVHA | 0.552
RVSA | 0.581
SVIA | ≤ 0.2
PVHA | ≤ 0.2
PVSA | ≤ 0.2

Variant | one-hybrid fitness for binding parS DNA
TLSH | ≤ 0.2
DKSV | ≤ 0.2
GGQR | ≤ 0.2
GCKT | ≤ 0.2
HKHC | ≤ 0.2
EMRS | ≤ 0.2
QDPW | ≤ 0.2
NVQA | ≤ 0.2
NVYA | ≤ 0.2
NVNA | ≤ 0.2
RVYA | 0.64
EVQA | ≤ 0.2
DVMA | ≤ 0.2
RVNA | 0.602
RVEA | 0.483
RVQA | 0.597
PVNA | ≤ 0.2
RVMA | 0.545
FHNR | ≤ 0.2
KHET | ≤ 0.2
LGQH | ≤ 0.2
KKTT | ≤ 0.2
TGPM | ≤ 0.2
PPMA | ≤ 0.2

Variant | one-hybrid fitness for binding parS DNA
WVPV | ≤ 0.2
GEND | ≤ 0.2
TSEH | ≤ 0.2
DVRA | ≤ 0.2
CVLA | ≤ 0.2
NVDA | ≤ 0.2
RVLA | 0.565
RVRA | 0.689
RVGA | 0.565
NVLA | ≤ 0.2
RVDA | 0.556
PVGA | ≤ 0.2
DVGA | ≤ 0.2
NVRA | ≤ 0.2
EWRT | ≤ 0.2
LSNV | ≤ 0.2
LQAW | ≤ 0.2
ESFC | ≤ 0.2
WPSS | ≤ 0.2
KRVW | ≤ 0.2
IRFN | ≤ 0.2
FLDR | ≤ 0.2
MLTT | ≤ 0.2
YVRR | ≤ 0.2

Variant | one-hybrid fitness for binding parS DNA
RCPV | ≤ 0.2
RVCA | 0.608
NVCA | ≤ 0.2
KMLT | ≤ 0.2
WVPC | ≤ 0.2
CYWL | ≤ 0.2
QPKK | ≤ 0.2
VRCA | ≤ 0.2
RHVC | 0.773
RHKM | 0.358
RHKC | 0.858
RHVR | ≤ 0.2
RHVQ | ≤ 0.2
RHKQ | ≤ 0.2
SHAT | ≤ 0.2
DRYP | ≤ 0.2
IQCS | ≤ 0.2
TYDM | ≤ 0.2
RGKD | ≤ 0.2
RGKY | 0.436
RGVN | ≤ 0.2
RGVP | ≤ 0.2
RGKT | 0.712
RGVT | 0.33

Variant | one-hybrid fitness for binding parS DNA
RGKS | 0.927
RGKN | 0.369
RGVS | 0.516
LSNY | ≤ 0.2
WVRY | ≤ 0.2
MIPI | ≤ 0.2
GELY | ≤ 0.2
GYSK | ≤ 0.2
QACE | ≤ 0.2
NCKN | ≤ 0.2
VNAS | ≤ 0.2
DRKA | ≤ 0.2
NRKA | ≤ 0.2
RRKA | 0.532
RRVA | 0.78
NRVA | ≤ 0.2
YMAC | ≤ 0.2
EHCS | ≤ 0.2
RYLK | ≤ 0.2
RYQC | 0.898
RYQP | ≤ 0.2
RYHC | 0.949
RYHY | 0.423
RYLC | 0.955

Variant | one-hybrid fitness for binding parS DNA
RYHR | ≤ 0.2
RYSK | ≤ 0.2
RYSF | ≤ 0.2
RYLR | ≤ 0.2
RYSC | 0.929
RYQN | 0.318
SLCV | ≤ 0.2
CHLH | ≤ 0.2
CAHG | ≤ 0.2
MLWF | 0.204
KWCS | ≤ 0.2
VPGF | ≤ 0.2
PGPY | ≤ 0.2
ELLG | ≤ 0.2
NRNN | ≤ 0.2
TSHR | ≤ 0.2
SYEV | ≤ 0.2
RYRC | 0.798
RYWF | 0.258
RYWC | 0.887
RYRM | 0.328
RYWR | ≤ 0.2
RYRK | ≤ 0.2
RYYQ | ≤ 0.2

Variant | one-hybrid fitness for binding parS DNA
RYCF | ≤ 0.2
RYCR | ≤ 0.2
RYYR | ≤ 0.2
RYCC | 0.903
RYYC | 0.975
QPAG | ≤ 0.2
WKQT | ≤ 0.2
SDLQ | ≤ 0.2
CPED | ≤ 0.2
GWLY | ≤ 0.2
RYGC | 0.914
RYGP | ≤ 0.2
RYGH | ≤ 0.2
DNPV | ≤ 0.2
NFHG | ≤ 0.2
NFRG | ≤ 0.2
RFCG | 0.895
SFCG | ≤ 0.2
RFRG | 0.992
NFYG | ≤ 0.2
DFRG | ≤ 0.2
DFYG | ≤ 0.2
RFHG | 0.974
NFCG | ≤ 0.2

Variant | one-hybrid fitness for binding parS DNA
RFYG | 0.899
DFHG | ≤ 0.2
QYLK | ≤ 0.2
ALTP | ≤ 0.2
ELKN | ≤ 0.2
VNHC | ≤ 0.2
DHWC | ≤ 0.2
FRFT | ≤ 0.2
TDKR | ≤ 0.2
FTYC | ≤ 0.2
QQPP | ≤ 0.2
WLFI | ≤ 0.2
AEPL | ≤ 0.2
RFGD | ≤ 0.2
RFLG | 0.891
RFLH | 0.217
DFLG | ≤ 0.2
RFGG | 0.918
NFGG | ≤ 0.2
QKFT | ≤ 0.2
TIPM | ≤ 0.2
NRFA | ≤ 0.2
RRAA | 0.724
NRAA | ≤ 0.2

Variant | one-hybrid fitness for binding parS DNA
DRAA | ≤ 0.2
DRFA | ≤ 0.2
RRFA | 0.806
RAFI | ≤ 0.2
DPVD | ≤ 0.2
RHKD | ≤ 0.2
RHVP | ≤ 0.2
RHVH | ≤ 0.2
RHVG | 0.847
RHKH | 0.248
RHKG | 0.879
QEEC | ≤ 0.2
PYTA | ≤ 0.2
QTGF | ≤ 0.2
RWNP | ≤ 0.2
RWRG | 0.881
RWHH | ≤ 0.2
RWLY | 0.266
RWNG | 0.797
RWRY | 0.494
RWHG | 0.754
RWLG | 0.685
RWRQ | ≤ 0.2
RWLF | ≤ 0.2

Variant | one-hybrid fitness for binding parS DNA
RWHP | ≤ 0.2
RWNN | 0.355
DKAC | ≤ 0.2
PMRT | ≤ 0.2
CRCT | ≤ 0.2
TSLF | ≤ 0.2
MEYL | ≤ 0.2
QCLV | ≤ 0.2
EWYS | ≤ 0.2
RWGF | ≤ 0.2
RWIG | 0.569
RWPG | 0.406
RWSR | ≤ 0.2
RWIF | ≤ 0.2
RWGG | 0.63
RWGM | ≤ 0.2
RWYM | ≤ 0.2
RWSG | 0.769
RWYG | 0.714
RWYF | ≤ 0.2
RWSQ | ≤ 0.2
